Reference: PubChem BioAssay (NCATS)
Inconclusive results are not listed. Activity calls are given as the source filed them. Calls come from the whole dose curve; as a rule, active = well fitted curve in the direction sought with a large enough effect; inconclusive = small, poorly fitted or top-dose-only effect, or another doubt; inactive = no such curve, though single readings can be large; an effect the other way counts as inactive or inconclusive.

Legend:
[1] = Quantitative High-Throughput drug screen in 47 multiple myeloma cell lines against the NCATS MIPE library collection: KMS12BM_JCRB cell viability assay (AID 1918971); note: nearly all actives have a fitted effect of over 35% in size
In short: (§1)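 Approved and investigational drugs from MIPE 4.0 were added by pin tool to 500 cells per well. After 48 hours at 37C, ATP-based CellTiter-Glo luminescence indicated remaining viability.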

[2] = Quantitative High-Throughput drug screen in 47 multiple myeloma cell lines against the NCATS MIPE library collection: KMS12PE_JCRB cell viability assay (AID 1918972); note: nearly all actives have a fitted effect of over 30% in size
In short: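 CellTiter-Glo luminescence (ATP) after 48 h compound exposure, 37C/5% CO2; 500 cells/well; MIPE 4.0 approved/investigational drugs pinned in; DMSO = 100%, media only = 0% viability.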

[3] = Quantitative High-Throughput drug screen in 47 multiple myeloma cell lines against the NCATS MIPE library collection: KMS20_JCRB cell viability assay (AID 1918973); note: nearly all actives have a fitted effect of over 45% in size
In short: (§2)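 CellTiter-Glo ATP luminescence gave viability after 48 h compound treatment at 37C of 500 multiple myeloma cells per well. Normalisation used DMSO-only wells as 100% and media-only wells as 0% viability; primary qHTS of approved and investigational drugs.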

[4] = Quantitative High-Throughput drug screen in 47 multiple myeloma cell lines against the NCATS MIPE library collection: KMS26_JCRB cell viability assay (AID 1918975); note: nearly all actives have a fitted effect of over 45% in size
In short: as §1

[5] = Quantitative High-Throughput drug screen in 47 multiple myeloma cell lines against the NCATS MIPE library collection: MMM1_PLB cell viability assay (AID 1918976); note: nearly all actives have a fitted effect of over 35% in size
In short: (§3)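 500 cells/well; MIPE 4.0 drugs pin-transferred; 48 h, 37C, 5% CO2. CellTiter-Glo, 5 min RT, luminescence. Controls: DMSO 100%, media 0%.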

[6] = Quantitative High-Throughput drug screen in 47 multiple myeloma cell lines against the NCATS MIPE library collection: NCIH929_DSMZ cell viability assay (AID 1918978); note: nearly all actives have a fitted effect of over 35% in size
In short: as §3

[7] = Quantitative High-Throughput drug screen in 47 multiple myeloma cell lines against the NCATS MIPE library collection: OCIMY1_PLB cell viability assay (AID 1918979); note: nearly all actives have a fitted effect of over 35% in size
In short: as §3

[8] = Quantitative High-Throughput drug screen in 47 multiple myeloma cell lines against the NCATS MIPE library collection: MM1R_ATCC cell viability assay (AID 1918981); note: nearly all actives have a fitted effect of over 35% in size
In short: as §3

[9] = Quantitative High-Throughput drug screen in 47 multiple myeloma cell lines against the NCATS MIPE library collection: LP1_DSMZ cell viability assay (AID 1918982); note: nearly all actives have a fitted effect of over 35% in size
In short: as §3

[10] = Quantitative High-Throughput drug screen in 47 multiple myeloma cell lines against the NCATS MIPE library collection: L363_DSMZ cell viability assay (AID 1918984); conditions: L363 myeloma viability, CellTiter-Glo ATP luminescence, 48 h; viability (% of control): at 45.8 µM (top of the series); note: nearly all actives have a fitted effect of over 40% in size
In short: as §3

[11] = Quantitative High-Throughput drug screen in 47 multiple myeloma cell lines against the NCATS MIPE library collection: OCIMY7_PLB cell viability assay (AID 1918987); conditions: OCI-MY7 myeloma viability, CellTiter-Glo ATP, 48 h; viability (% of DMSO): at 45.8 µM (top of the series); note: nearly all actives have a fitted effect of over 65% in size
In short: as §3

[12] = Quantitative High-Throughput drug screen in 47 multiple myeloma cell lines against the NCATS MIPE library collection: OCIMY5_PLB cell viability assay (AID 1918988); note: nearly all actives have a fitted effect of over 65% in size
In short: as §3

[13] = Quantitative High-Throughput drug screen in 47 multiple myeloma cell lines against the NCATS MIPE library collection: OPM1_PLB cell viability assay (AID 1918989); note: nearly all actives have a fitted effect of over 40% in size
In short: as §3

[14] = Quantitative High-Throughput drug screen in 47 multiple myeloma cell lines against the NCATS MIPE library collection: KMS21BM_JCRB cell viability assay (AID 1918974); conditions: ATP luminescence, 48 h; viability: at 45.8 µM (top of the series)
In short: as §2

[15] = Quantitative High-Throughput drug screen in 47 multiple myeloma cell lines against the NCATS MIPE library collection: MOLP8_DSMZ cell viability assay (AID 1918977); note: nearly all actives have a fitted effect of over 45% in size
In short: as §3

[16] = Quantitative High-Throughput drug screen in 47 multiple myeloma cell lines against the NCATS MIPE library collection: KMS34_JCRB cell viability assay (AID 1918985); note: nearly all actives have a fitted effect of over 40% in size
In short: as §3

[17] = Quantitative High-Throughput drug screen in 47 multiple myeloma cell lines against the NCATS MIPE library collection: SKMM1_PLB cell viability assay (AID 1919863); conditions: SKMM1 myeloma viability, CellTiter-Glo ATP, 48 h; viability: active compounds read low; note: nearly all actives have a fitted effect of over 35% in size
In short: as §3

[18] = Quantitative High-Throughput drug screen in 47 multiple myeloma cell lines against the NCATS MIPE library collection: U266_ATCC cell viability assay (AID 1919864); note: nearly all actives have a fitted effect of over 35% in size
In short: as §3

[19] = Quantitative High-Throughput drug screen in 47 multiple myeloma cell lines against the NCATS MIPE library collection: MM1S_ATCC cell viability assay (AID 1918980); note: nearly all actives have a fitted effect of over 45% in size
In short: as §3

[20] = Quantitative High-Throughput drug screen in 47 multiple myeloma cell lines against the NCATS MIPE library collection: KMS28PE_JCRB cell viability assay (AID 1918983); note: nearly all actives have a fitted effect of over 35% in size
In short: as §3
Potency is the fitted concentration of half-maximal effect.

Cc1ccc(NC(=O)Nc2cc(C(F)(F)F)ccc2F)cc1Nc1ccc2c(c1)NC(=O)C2=Cc1ccc[nH]1
active: Potency [1] 26.4 µM | Potency [2] 2.35 µM | Potency [3] 5.9 µM | Potency [4] 37.2 µM | Potency [5] 33.2 µM | Potency [6] 4.18 µM | Potency [7] 23.5 µM | Potency [8] 26.4 µM | Potency [9] 26.4 µM | Potency [10] 7.43 µM | Potency [11] 2.96 µM | Potency [12] 23.5 µM | Potency [13] 4.69 µM

CCC=CC[C@H]1C(=O)CC[C@@H]1CC(=O)OC
inactive: Potency [2] | Potency [3] | Potency [14] | Potency [15] | Potency [6] | Potency [7] | Potency [9] | Potency [10] | Potency [16] | Potency [13] | viability [17] 144% | Potency [18]
active: Potency [1] 2.35 µM | Potency [5] 10.5 µM

COc1ccc2ccc(=O)oc2c1CC=C(C)C
inactive: Potency [3] | Potency [6]
active: Potency [1] 13.2 µM | Potency [2] 20.9 µM | Potency [4] 10.5 µM | Potency [5] 16.6 µM | Potency [15] 8.33 µM | Potency [7] 23.5 µM | Potency [19] 2.96 µM | Potency [8] 13.2 µM | Potency [16] 13.2 µM | Potency [12] 8.33 µM | Potency [18] 13.2 µM

O=S(=O)(NCCNCC=Cc1ccc(Br)cc1)c1cccc2cnccc12
active: Potency [1] 16.6 µM | Potency [2] 16.6 µM | Potency [3] 11.8 µM | Potency [4] 13.2 µM | Potency [5] 20.9 µM | Potency [6] 14.8 µM | Potency [19] 3.72 µM | Potency [8] 20.9 µM | Potency [9] 7.43 µM | Potency [20] 18.7 µM | Potency [10] 2.96 µM | Potency [11] 23.5 µM | Potency [12] 14.8 µM | Potency [13] 8.33 µM | Potency [17] 18.7 µM | Potency [18] 20.9 µM

C[C@@H]1O[C@@H](O[C@H]2CC[C@@]3(C)[C@H](CC[C@@H]4[C@H]3C[C@@H](O)[C@]3(C)[C@@H](C5=CC(=O)OC5)CC[C@]43O)C2)C[C@H](O)[C@@H]1O[C@H]1C[C@H](O)[C@H](O[C@H]2C[C@H](O)[C@@H](O)[C@@H](C)O2)[C@H](C)O1 (stereo in doubt)
active: Potency [1] 0.215 µM | Potency [2] 0.054 µM | Potency [3] 0.27 µM | Potency [14] 0.215 µM | Potency [4] 0.27 µM | Potency [5] 0.171 µM | Potency [15] 0.152 µM | Potency [6] 0.34 µM | Potency [7] 0.241 µM | Potency [19] 0.34 µM | Potency [8] 0.27 µM | Potency [9] 0.121 µM | Potency [20] 0.152 µM | Potency [10] 0.171 µM | Potency [16] 0.34 µM | Potency [11] 0.152 µM | Potency [12] 0.136 µM | Potency [13] 0.27 µM | Potency [17] 0.303 µM | Potency [18] 0.121 µM

CN1[C@H]2CC[C@H]1CC(OC(=O)c1c[nH]c3ccccc13)C2 (some centres undefined)
inactive: Potency [1] | Potency [2] | Potency [4] | Potency [7] | Potency [8] | Potency [9] | Potency [16]
active: Potency [3] 14.8 µM | Potency [5] 1.32 µM | Potency [15] 2.35 µM | Potency [6] 18.7 µM | Potency [19] 20.9 µM | Potency [20] 9.35 µM | Potency [18] 10.5 µM

NC(=O)c1noc([C@H](CCCC2CCCCC2)CC(=O)NO)n1
active: Potency [1] 7.43 µM | Potency [2] 5.26 µM | Potency [3] 18.7 µM | Potency [4] 11.8 µM | Potency [5] 16.6 µM | Potency [6] 14.8 µM | Potency [19] 16.6 µM | Potency [11] 3.32 µM | Potency [12] 16.6 µM | Potency [13] 23.5 µM | Potency [17] 13.2 µM | Potency [18] 20.9 µM
inactive: Potency [20]

O=c1[nH]nc(OCCCc2ccc(Cl)cc2)c(NCc2cccnc2)c1Br
active: Potency [1] 18.7 µM | Potency [2] 2.64 µM | Potency [3] 1.05 µM | Potency [14] 4.69 µM | Potency [4] 14.8 µM | Potency [5] 16.6 µM | Potency [6] 7.43 µM | Potency [7] 18.7 µM | Potency [19] 8.33 µM | Potency [8] 16.6 µM | Potency [9] 14.8 µM | Potency [10] 3.72 µM | Potency [16] 20.9 µM | Potency [11] 7.43 µM | Potency [12] 18.7 µM | Potency [13] 4.69 µM | Potency [17] 18.7 µM | Potency [18] 7.43 µM

CN[C@@H]1CN(c2ccc3c(=O)c(C(=O)O)cn(-c4nccs4)c3n2)C[C@@H]1OC
active: Potency [1] 0.645 µM | Potency [3] 6.45 µM | Potency [4] 18.2 µM | Potency [5] 8.12 µM | Potency [15] 6.45 µM | Potency [6] 1.62 µM | Potency [19] 0.257 µM | Potency [8] 0.407 µM | Potency [20] 18.2 µM | Potency [16] 5.12 µM | Potency [11] 5.75 µM | Potency [12] 12.9 µM | Potency [17] 7.24 µM | Potency [18] 8.12 µM
inactive: Potency [2]

Cc1ccccc1C(=O)c1ccc(Nc2ccc(Br)cc2N)cc1Cl
active: Potency [1] 14.8 µM | Potency [2] 7.43 µM | Potency [3] 14.8 µM | Potency [4] 5.26 µM | Potency [5] 16.6 µM | Potency [6] 23.5 µM | Potency [19] 6.62 µM | Potency [20] 14.8 µM | Potency [11] 11.8 µM | Potency [12] 10.5 µM | Potency [13] 16.6 µM | Potency [17] 16.6 µM | Potency [18] 11.8 µM
